Screening data: PubChem BioAssay, several laboratories
An excerpt weighted towards active compounds, which were near 2.5% of everything screened.
MEKK3 PB1 HTS = modulators of MEKK3-MEK5 PB1 binding, primary screen, biochemical, wildtype MEKK3, multiplex bead flow cytometry, Alexa488-MEK5; Mitogen-activated protein kinase kinase kinase 3 (Homo sapiens), Q99759; bead-based flow cytometry, Alexa488-MEK5 binding to MEKK3; actives lie on both sides; 0 = blocked by unlabeled MEK5, 100 = vehicle; binding response (% of control), % at 10 µM; 1.4% of 290,000 active; AID 1529, 2009;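 active means binding response more than 3 SD above or below the average of its plate-row segment, actives on both sides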;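 further: Alexa488 bead fluorescence after subtracting the streptavidin-only scavenger bead signal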
Rce1 inh = yeast Rce1p protease inhibitors, primary screen, biochemical, fluorescence, cell-free homogeneous; yeast membranes, quenched prenylated peptide cleavage fluorescence; calls only; 0.27% of 290,000 active; CAAX prenyl protease 2 (Saccharomyces cerevisiae (strain ATCC 204508 / S288c)), Q03530;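 active means fall in fluorescence gain of 50% or more versus controls, with final raw signal at or below 3038400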;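 further: plate controls were neutral control wells for no effect and wells lacking membranes for full effect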
UBC13 polyUb = UBC13 polyubiquitin chain formation inhibitors, primary screen, biochemical, TR-FRET, uHTS; Ubiquitin-conjugating enzyme E2 N (Homo sapiens), P61088; inhibition, % at 20 µM; 0.47% of 330,000 active; AID 485273, 2010; in the data active means inhibition above about 45%, passing the limit was not always enough
Target sequence (P61088 whole entry, looked up): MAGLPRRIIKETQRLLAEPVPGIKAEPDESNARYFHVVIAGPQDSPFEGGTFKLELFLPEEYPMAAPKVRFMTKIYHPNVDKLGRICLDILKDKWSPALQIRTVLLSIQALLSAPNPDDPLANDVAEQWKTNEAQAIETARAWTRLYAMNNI
MEKK2wt PB1 HTS = modulators of MEK5 binding to wildtype MEKK2, primary screen, biochemical, multiplex bead flow cytometry, Alexa488-MEK5. Mitogen-activated protein kinase kinase kinase 2 (Homo sapiens), Q9Y2U5. Alexa488-MEK5 binding to MEKK2 WT; actives lie on both sides. binding response (% of control), % at 10 µM. 1.1% of 290,000 active; in the data active means binding response below about 67% or above about 130%
MEKK2mut PB1 HTS = MEK5 binding signal on mutant MEKK2 PB1, primary screen, biochemical, multiplex bead flow cytometry, Alexa488-MEK5. AID 1530, 2009. Alexa488-MEK5 binding to MEKK2 mutant. percent response, % at 10 µM. 0.35% of 290,000 active; in the data active means percent response above about 24%, passing the limit was not always enough
MEKK2wt confirm = modulators of MEK5 binding to wildtype MEKK2, confirmation, biochemical, single concentration, multiplex bead flow cytometry; shares compounds with MEKK3 PB1 HTS; Alexa488-MEK5 binding to MEKK2 WT; actives lie on both sides; binding response (% of control), % at 10 µM; 2.4% of 5,900 active; in the data active means binding response below about 16% or above about 210%; inactive means in between
MEKK2mut confirm = mutant MEKK2 PB1-MEK5 binding signal retest – biochemical, single concentration, multiplex bead flow cytometry, confirmation; shares compounds with MEKK3 PB1 HTS; Alexa488-MEK5 binding to MEKK2 mutant; percent response, % at 10 µM; 2% of 5,900 active; AID 1893, 2009; in the data active means percent response mostly above about 71%, no sharp cut-off; inactive means mostly below about 38%;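 further: higher means compound restores mutant binding toward wildtype level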
MEKK3 confirm = MEKK3 wild-type PB1 binding to MEK5, inhibitors, confirmation, biochemical, bead multiplex flow cytometry, single concentration, wildtype; shares compounds with MEKK3 PB1 HTS; Alexa488-MEK5 binding to MEKK3; stronger effect = lower value; binding response (% of control), % at 10 µM; 1.8% of 5,900 active;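 active means binding response below 72% of control, or above a set upper limit, though filed actives all read lower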;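 further: 100% = DMSO only wells and 0% = binding blocked by excess unlabeled MEK5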
Casp3 counter = CASP3 inhibitor validation, counterassay for project on UBE2N polyubiquitination blockers, biochemical, one dose. shares compounds with UBC13 polyUb. Recombinant caspase-3, Caspase-Glo 3/7 luminescence, 60 min. inhibition, % at 20 µM. 4% of 1,400 active;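 active means mean inhibition across replicates above about 26%, limit read from the data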;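 further: plate controls were DMSO with caspase-3 for no effect and DMSO wells lacking enzyme for full effect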
Target sequence (P42574 whole entry, looked up): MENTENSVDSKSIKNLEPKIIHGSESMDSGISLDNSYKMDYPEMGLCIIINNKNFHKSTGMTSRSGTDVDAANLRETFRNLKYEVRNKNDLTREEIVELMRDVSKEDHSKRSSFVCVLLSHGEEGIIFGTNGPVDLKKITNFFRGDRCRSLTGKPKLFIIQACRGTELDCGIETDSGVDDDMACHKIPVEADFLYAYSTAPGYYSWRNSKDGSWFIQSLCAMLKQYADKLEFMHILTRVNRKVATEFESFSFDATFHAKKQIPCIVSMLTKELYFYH
UBC13 conf = UBC13 polyubiquitination inhibitors, single-point retest, confirmation, biochemical, TR-FRET, single concentration. 68% of 1,400 active. shares compounds with UBC13 polyUb. inhibition, % at 10 µM. AID 488859, 2010; in the data active means inhibition above about 45%
* hit, by the source's call; ! = not active in a repeat; [ ] = remark or other dose.

How did Nc1ccc(OCCCc2c(N)nc(N)nc2N)cc1 do in these assays?
MEKK3 PB1 HTS: 82*[inhibitor]; Rce1 inh: inactive; UBC13 polyUb: 47*; MEKK2wt PB1 HTS: 110; MEKK2mut PB1 HTS: 8; MEKK2wt confirm: 120; MEKK2mut confirm: 13; MEKK3 confirm: 95; Casp3 counter: 1; UBC13 conf: 64*

How did CCN(CC)CCOC(=O)c1ccc(NC(=O)c2cn(-c3ccccc3)nc2-c2cccs2)cc1 do in these assays?
MEKK3 PB1 HTS: 120; UBC13 polyUb: 96*; MEKK2wt PB1 HTS: 153*; MEKK2mut PB1 HTS: 8; MEKK2wt confirm: 250*; MEKK2mut confirm: 92*; MEKK3 confirm: 114; Casp3 counter: -4; UBC13 conf: 111*

What do the screens show for `COc1cccc(C2=NN(C(=O)CCCC(=O)O)C(c3cccs3)C2)c1` (stereo unspecified)?
MEKK3 PB1 HTS: 108; Rce1 inh: inactive; UBC13 polyUb: 7; MEKK2wt PB1 HTS: 110; MEKK2mut PB1 HTS: 8

What do the screens show for `CCN(CC(=O)Nc1ccccc1OC)C(=O)CCOc1ccc(C(C)(C)C)cc1`?
Rce1 inh: inactive; UBC13 polyUb: -1

How did COC(=O)c1c(NC(=O)c2ccccc2)sc2c1CC(C)(C)NC2(C)C do in these assays?
MEKK3 PB1 HTS: 103; Rce1 inh: inactive; UBC13 polyUb: 28; MEKK2wt PB1 HTS: 121; MEKK2mut PB1 HTS: 15

What do the screens show for `COc1ccccc1OCC(=O)NNC(=O)c1c(-c2ccccc2Cl)noc1C`?
MEKK3 PB1 HTS: 93; Rce1 inh: inactive; UBC13 polyUb: 5; MEKK2wt PB1 HTS: 94; MEKK2mut PB1 HTS: -6

Results for CN(C)CCCN(C(=O)c1ccc(S(=O)(=O)N(C)Cc2ccccc2)cc1)c1nc2cc3c(cc2s1)OCO3 ?
MEKK3 PB1 HTS: 112; Rce1 inh: inactive; UBC13 polyUb: 90*; MEKK2wt PB1 HTS: 192*; MEKK2mut PB1 HTS: 41*; MEKK2wt confirm: 189; MEKK2mut confirm: 45; MEKK3 confirm: 107; Casp3 counter: 0; UBC13 conf: 108*

Results for CCCCCc1cc(=O)oc2c(C(CCN3CCCC3)c3cc(OC)c(OC)c(OC)c3)c(OC)cc(OC)c12 (stereo unspecified) ?
MEKK3 PB1 HTS: 108; Rce1 inh: inactive; UBC13 polyUb: 80*; MEKK2wt PB1 HTS: 157*; MEKK2mut PB1 HTS: 24*; MEKK2wt confirm: 143; MEKK2mut confirm: 21; MEKK3 confirm: 109; Casp3 counter: 0; UBC13 conf: 73*

How did CN(C)CCCN(C(=O)c1ccc2c(c1)CCCC2)c1nc2ccc(Cl)cc2s1 do in these assays?
MEKK3 PB1 HTS: 107; Rce1 inh: inactive; UBC13 polyUb: 65*; MEKK2wt PB1 HTS: 196*; MEKK2mut PB1 HTS: 78*; MEKK2wt confirm: 221*; MEKK2mut confirm: 62; MEKK3 confirm: 107; Casp3 counter: 2; UBC13 conf: 93*

What do the screens show for `CN(C)CCCNC(=O)c1ccc(-c2nc(-c3ccc(Cl)cc3)cs2)cc1`?
MEKK3 PB1 HTS: 107; Rce1 inh: inactive; UBC13 polyUb: 54*; MEKK2wt PB1 HTS: 252*; MEKK2mut PB1 HTS: 40; MEKK2wt confirm: 199; MEKK2mut confirm: 47; MEKK3 confirm: 108; Casp3 counter: 2; UBC13 conf: 68*

How did N#CCCN(Cc1cccs1)C(=O)c1ccc(Cl)cc1 do in these assays?
MEKK3 PB1 HTS: 92; Rce1 inh: inactive; UBC13 polyUb: -11; MEKK2wt PB1 HTS: 95; MEKK2mut PB1 HTS: -11

What do the screens show for `Cc1ccccc1C(=O)NCC(=O)NC1CC1`?
UBC13 polyUb: 6

How did C#CCOCCOCCOCCNc1nc(N2CCOCC2)nc(N2CCN(C(=O)[C@H]([C@@H](C)CC)n3cc(CCCN=C(N)N)nn3)CC2)n1 do in these assays?
MEKK3 PB1 HTS: 100; Rce1 inh: inactive; UBC13 polyUb: 15; MEKK2wt PB1 HTS: 99; MEKK2mut PB1 HTS: 5

Results for CCOc1ccc2nc(N(CCCN(C)C)C(=O)c3ccc(S(=O)(=O)N4CCc5ccccc5C4)cc3)sc2c1 ?
MEKK3 PB1 HTS: 103; Rce1 inh: inactive; UBC13 polyUb: 84*; MEKK2wt PB1 HTS: 168*; MEKK2mut PB1 HTS: 20; MEKK2wt confirm: 176; MEKK2mut confirm: 39; MEKK3 confirm: 102; Casp3 counter: 4; UBC13 conf: 115*

Results for CSc1ccc(/C=N/NC(=O)CN2CCN(Cc3ccccc3)CC2)cc1 ?
MEKK3 PB1 HTS: 106; Rce1 inh: inactive; UBC13 polyUb: 7; MEKK2wt PB1 HTS: 124; MEKK2mut PB1 HTS: 8

Results for CCOC(=O)C1=C(c2ccccc2)NC(N)=NC1c1ccc(OCc2ccc(Cl)cc2)c(OC)c1 (stereo unspecified) ?
MEKK3 PB1 HTS: 105; Rce1 inh: inactive; UBC13 polyUb: 49*; MEKK2wt PB1 HTS: 248*; MEKK2mut PB1 HTS: 82*; MEKK2wt confirm: 251*; MEKK2mut confirm: 121*; MEKK3 confirm: 112; Casp3 counter: 6; UBC13 conf: 87*

How did COc1ccc(CN(CCN(C)C)c2ccccn2)cc1 do in these assays?
MEKK3 PB1 HTS: 111; Rce1 inh: inactive; UBC13 polyUb: -3; MEKK2wt PB1 HTS: 104; MEKK2mut PB1 HTS: 5

What do the screens show for `CC(C)COCC(CN(Cc1ccccc1)c1ccccc1)N1CCCC1` (stereo unspecified)?
MEKK3 PB1 HTS: 96; Rce1 inh: inactive; UBC13 polyUb: 49*; MEKK2wt PB1 HTS: 146*!; MEKK2mut PB1 HTS: -23; MEKK2wt confirm: 137; MEKK2mut confirm: 20; MEKK3 confirm: 104; Casp3 counter: 2; UBC13 conf: 40
